Only some compounds are listed: those with a hit (about 2.7% of all), similar ones and a draw of the others.
MPTP block: inhibitors of mitochondrial permeability transition pore. isolated mouse mitochondria, Ca2+ swelling absorbance, 30 min. inhibition, % at 10 µM. actives 1.4% (n = 360,000). AID 602449;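 active = inhibition of 50% or more, scaled per plate between neutral and stimulator controls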;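 note: 0% = DMSO wells given calcium and 100% = 1 mM EGTA wells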
ATG4B inhibitor: inhibitors of human ATG4B cysteine protease | ATG4B cleavage of LC3-PLA2, NBD-HPC fluorescence, 1 h | inhibition, % at 8.33 µM | actives 0.51% (n = 340,000); in the data active = inhibition above about 40%
Target sequence (Q9Y4P1 whole entry, looked up): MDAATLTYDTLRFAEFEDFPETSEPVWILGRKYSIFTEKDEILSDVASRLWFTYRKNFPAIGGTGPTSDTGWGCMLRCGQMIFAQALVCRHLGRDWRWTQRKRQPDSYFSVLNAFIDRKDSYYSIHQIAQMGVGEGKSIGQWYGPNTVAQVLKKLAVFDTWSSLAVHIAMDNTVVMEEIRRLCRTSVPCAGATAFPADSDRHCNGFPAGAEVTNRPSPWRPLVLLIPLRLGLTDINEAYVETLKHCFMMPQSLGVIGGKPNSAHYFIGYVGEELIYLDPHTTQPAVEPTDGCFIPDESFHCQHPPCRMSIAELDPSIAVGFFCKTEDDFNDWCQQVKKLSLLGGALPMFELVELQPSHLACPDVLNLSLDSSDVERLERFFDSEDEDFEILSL
CendR NRP1 mod: modulators of CendR peptide binding to human neuropilin-1. AID 602438. actives 0.85% (n = 360,000). O14786. inhibition, % at 25 µM. FAM-RPARPAR peptide binding to NRP-1, fluorescence polarization;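 active = inhibition or corrected inhibition above about 18%, plus a signal ratio from 0.5 to 1.5, limit read from the data, passing the limit was not always enough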
F508del corr: CFTR F508del correction in bronchial cells | CFBE cells, YFP halide quenching; stimulated with forskolin plus potentiator P3; % fluorescence drop versus neutral controls | activity (quench increase), % at 7.58 µM | actives 0.36% (n = 350,000) | AID 720511;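 active = mean added fluorescence quench of at least 8% versus neutral control, with both replicates also reaching 8%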;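 note: cells transiently co-express mutant CFTR-F508del with the halide-sensitive YFP; corrector assay measuring rescue of mutant channel to the surface after 24 h compound exposure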
SKN-1 block: C. elegans SKN-1 inhibition; C. elegans VP596 Pgst-4::GFP/RFP ratio, acrylamide-induced, 24 h; inhibition, % at 21.8 µM; actives 0.49% (n = 360,000);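 active = interference check ratio from 0.5 to 1.5 plus GFP to RFP signal ratio inhibition reaching or exceeding a fixed threshold, cut at about 30% in these data, passing the limit was not always enough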
* hit, by the source's call; . = not tested or not shown.

SMILES	MPTP block	ATG4B inhibitor	CendR NRP1 mod	F508del corr	SKN-1 block
O=C(C[C@H]1C[C@@H]2c3cc(NC(=O)NC4CCCCC4)ccc3O[C@@H]2[C@@H](CO)O1)NCc1ccncc1	.	.	.	-1.9	.
Cc1nc(SCC(=O)Nc2nc3ccccc3s2)c(C#N)c(C)c1C	4.4	-17.5	-2.0	6.3	0.3
Cc1nn(-c2ccccc2)c(C)c1C(=O)OCC(=O)Nc1ccccc1	0.9	-12.9	26.1*	5.3	9.8
C[C@H]1CN([C@@H](C)CO)C(=O)c2cc(C3=CCCCC3)cnc2O[C@H]1CN(C)C(=O)CN1CCOCC1	.	.	.	-2.7	.
O=C(NNC(=O)c1cccs1)c1ccccc1	-1.4	-1.9	5.7	2.0	-1.8
O=C1CCCN1CCCNc1nc(NCc2cccs2)nc2ccsc12	-1.1	.	25.6*	-2.2	20.6
CC(C)c1ccc(-c2nc3ccccc3s2)cc1	1.3	31.4	-17.5	-1.0	46.4*
N#C[C@@H]1[C@H](c2ccccc2)[C@@H](CO)N1C(=O)Cc1ccccn1	.	.	.	0.9	.
Cn1ccnc1SCC(=O)Nc1ccc(Cl)cn1	2.4	-8.3	18.3*	2.4	3.7
COC(=O)c1cccc(NC(=S)NCCC2=CCCCC2)c1	5.4	-4.2	36.1*	.	-7.3
CCN(CC)C(=S)Sc1c(-c2ccccc2)c2cc(Cl)ccc2[nH]c1=O	-4.8	-7.1	6.1	.	35.1*
CC1CCCN(CCOCCOc2ccc(Br)cc2Cl)C1 (stereo not drawn)	3.0	2.5	-2.6	.	-6.9
COc1ccccc1/C=N/NC(=O)c1[nH]c(C)c(C(=O)N/N=C/c2ccccc2OC)c1C	-3.1	-11.5	-0.9	0.5	-6.5
CCCNC(=O)N1CC2(CN(C(=O)Nc3cccc(F)c3)C2)c2c(n(C)c3cc(OC)ccc23)[C@H]1CO	.	.	.	-1.5	.
O=C(CCN1CCCCCC1)Nc1ccccc1F	-5.6	-2.0	-14.5	.	49.1*
Cn1c(SCC(=O)Nc2ccc(F)cc2)nc2c(c1=O)SCC2	-1.2	1.2	24.3*	2.8	11.0
C[C@@H]1CCCCO[C@@H](CN(C)Cc2ccc3c(c2)OCO3)[C@H](C)CN([C@H](C)CO)C(=O)c2cc(NC(=O)Nc3ccc4c(c3)OCO4)ccc2O1	.	.	.	-0.4	.
CO[C@@H](CN(C)Cc1nccs1)[C@@H](C)CN([C@@H](C)CO)S(=O)(=O)c1ccc(C)cc1	.	.	.	-1.0	.
C#CCOCCOCCOCCNc1nc(N2CCN(C(=O)CCCCCCCCCCNC(=O)Cn3cc(CCCCCN)nn3)CC2)nc(N2CCN(C(=O)CCCCCCCCCCNC(=O)[C@H](CO)n3cc(CCCCCN)nn3)CC2)n1	-11.0	7.3	0.4	.	-1.2
O=C(COC(=O)C1CCC1)Nc1cccc(S(=O)(=O)N2CCOCC2)c1	0.1	-0.3	8.4	1.9	23.0
O=[N+]([O-])c1ccc(N2CCCCC2)cc1N1CCOCC1	3.3	3.0	8.3	1.0	15.6
CCOC(=O)C[C@H]1c2ccc(C(F)(F)F)cc2S(=O)(=O)N1C(C)(C)C	-0.1	-5.9	21.8*	0.4	3.0
Cc1nc2ccc(NS(=O)(=O)c3ccc(F)c(F)c3)cc2s1	5.5	-35.2	-31.8	1.9	0.0
COc1ccc(CC(=O)OCc2cc3ccccc3[nH]c2=O)cc1	21.8	-13.0	25.4*	.	-1.6
C[C@@H]1CN([C@@H](C)CO)C(=O)Cc2cc(N(C)C)ccc2O[C@H]1CN(C)Cc1ccc2c(c1)OCO2	.	.	.	-5.2	.
SMILES	MPTP block	ATG4B inhibitor	CendR NRP1 mod	F508del corr	SKN-1 block
Cn1nnnc1SCC(=O)N1CCN(c2cccc(Cl)c2)CC1	1.5	1.5	8.4	.	39.5*
Cc1noc(C)c1NC(=O)Nc1ccc2c(c1)C(=O)N([C@H](C)CO)C[C@H](C)[C@@H](CN(C)C(=O)CCCN(C)C)OCCCC[C@H](C)O2	.	.	.	-3.5	.
CC(OC(=O)c1ccc(Cl)nc1)C(=O)NC(C)(C)C (stereo not drawn)	-1.9	-10.7	6.7	10.2*	-2.2
OC(CNC1CCCC1)COc1ccc(-c2ccccc2)cc1 (stereo not drawn)	2.0	10.9	-6.3	-0.4	43.4*
O=C(CCl)N=c1sccn1Cc1ccccc1Cl	1.1	4.6	-6.7	-17.1	2.5
Cc1ccc(S(=O)(=O)NCc2ccncc2)cc1	24.6	-8.5	4.8	.	-14.9
CCCn1c(CN2CCN(C(=O)OCC)CC2)nc2cc(NC(=O)CC)ccc21	-0.8	0.1	3.9	8.6*	-0.7
COc1cnn(Cc2ccccc2)c(=O)c1SCc1ccccc1	-0.7	1.1	-8.4	.	15.2
Cn1nc(CC(=O)NCc2ccc(C(F)(F)F)cc2)c2ccccc2c1=O	44.7	-4.7	-4.8	.	-23.0
CC(C)NC(=O)c1ccc2c(=O)n(C3CCCC3)c(=S)[nH]c2c1	3.3	-11.1	-14.2	.	-17.7
COc1ccc(C2=CC(c3ccc(F)cc3)n3nnnc3N2)cc1 (stereo not drawn)	1.6	-2.0	35.4*	.	4.2
Cc1nn(C)c(C)c1/C=C/C(=O)O	-2.3	-4.2	-11.8	13.3*	10.4
Cc1ccc(S(=O)(=O)N(C)C[C@H]2OCCCC[C@@H](C)Oc3ccc(NC(=O)NC4CCCCC4)cc3C(=O)N([C@@H](C)CO)C[C@H]2C)cc1	.	.	.	-0.8	.
CC(C)NC(=O)Nc1ccc2c(c1)C(=O)N(C)[C@H]1CC[C@@H](CC(=O)NCC(F)(F)F)O[C@@H]1CO2	.	.	.	1.4	.
CC(=Cc1ccccc1)C=C1SC(=S)N(CCCC(=O)Nc2ccc(C(=O)O)c(O)c2)C1=O	1.7	.	-104.2	0.4	18.5
Clc1ccc(-c2cc(CSc3ccccc3)on2)cc1	0.7	8.7	0.5	.	44.7*
Fc1ccc(Cn2nnc(-c3ccc(CN4CCOCC4)cc3)n2)cc1	-0.2	-7.9	-3.8	.	36.4*
O=C(c1ccc2c(c1)OCO2)N1C[C@@H]2[C@H](c3ccccc31)[C@@H](CO)N2Cc1ccc2c(c1)OCO2	.	.	.	2.5	.
CC1(C)CC(c2nc(-c3ccc(Br)cc3)cs2)CCS1 (stereo not drawn)	1.1	-4.5	4.4	-0.7	33.5
NC(=S)NNc1ccnc2cc(Cl)ccc12	-1.6	-12.1	-33.4	-1.4	8.0
C[C@H]1CN([C@@H](C)CO)C(=O)Cc2cc(NC(=O)Cn3cnnn3)ccc2O[C@@H]1CN(C)CC1CCCCC1	.	.	.	0.2	.
COc1cc(/C=C(\CC(=O)O)c2nc3ccccc3s2)ccc1OCC(=O)Nc1ccccc1F	0.9	-10.4	-1.8	17.6*	7.9
C[C@H]1CN([C@@H](C)CO)S(=O)(=O)c2ccc(C#CC3CCCCC3)cc2O[C@H]1CN(C)Cc1cccnc1	.	.	.	9.9*	.
O=C(CC1(O)C(=O)Nc2cc(Cl)cc(Cl)c21)c1ccccc1O (stereo not drawn)	1.8	2.4	43.3*	.	6.8
COc1cccc(C2=NNC(=NCc3ccccc3)SC2)c1	11.3	7.2	30.7*	3.5	13.3
CCOc1ccc(C(=O)Nc2nnc(SCC(=O)NCC3CCCO3)s2)cc1OCC (stereo not drawn)	-1.4	1.1	20.7*	4.4	4.2

From PubChem BioAssay
